# Laboratory results as given in publication PMC4336329 (PLoS ONE, 2015).
# About 14,000 (4.5%) of roughly 310,000 compounds showed an effect of 50% or more. Effects have a minus sign here. The sample holds strong results, similar compounds and a random draw of the others, so the mix is not that of the screen.
# Biological target: human ether-à-go-go-related gene (hERG) potassium channel (human, UniProt Q12809)
# Assay: primary screen, population patch clamp on CHO cells stably expressing hERG; higher = less effect of the substance
# 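Also: peak tail current of the secondary pulse compared with the same well before compound.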
# human ether-à-go-go-related gene (hERG) potassium channel, sequence (Q12809 whole entry, looked up): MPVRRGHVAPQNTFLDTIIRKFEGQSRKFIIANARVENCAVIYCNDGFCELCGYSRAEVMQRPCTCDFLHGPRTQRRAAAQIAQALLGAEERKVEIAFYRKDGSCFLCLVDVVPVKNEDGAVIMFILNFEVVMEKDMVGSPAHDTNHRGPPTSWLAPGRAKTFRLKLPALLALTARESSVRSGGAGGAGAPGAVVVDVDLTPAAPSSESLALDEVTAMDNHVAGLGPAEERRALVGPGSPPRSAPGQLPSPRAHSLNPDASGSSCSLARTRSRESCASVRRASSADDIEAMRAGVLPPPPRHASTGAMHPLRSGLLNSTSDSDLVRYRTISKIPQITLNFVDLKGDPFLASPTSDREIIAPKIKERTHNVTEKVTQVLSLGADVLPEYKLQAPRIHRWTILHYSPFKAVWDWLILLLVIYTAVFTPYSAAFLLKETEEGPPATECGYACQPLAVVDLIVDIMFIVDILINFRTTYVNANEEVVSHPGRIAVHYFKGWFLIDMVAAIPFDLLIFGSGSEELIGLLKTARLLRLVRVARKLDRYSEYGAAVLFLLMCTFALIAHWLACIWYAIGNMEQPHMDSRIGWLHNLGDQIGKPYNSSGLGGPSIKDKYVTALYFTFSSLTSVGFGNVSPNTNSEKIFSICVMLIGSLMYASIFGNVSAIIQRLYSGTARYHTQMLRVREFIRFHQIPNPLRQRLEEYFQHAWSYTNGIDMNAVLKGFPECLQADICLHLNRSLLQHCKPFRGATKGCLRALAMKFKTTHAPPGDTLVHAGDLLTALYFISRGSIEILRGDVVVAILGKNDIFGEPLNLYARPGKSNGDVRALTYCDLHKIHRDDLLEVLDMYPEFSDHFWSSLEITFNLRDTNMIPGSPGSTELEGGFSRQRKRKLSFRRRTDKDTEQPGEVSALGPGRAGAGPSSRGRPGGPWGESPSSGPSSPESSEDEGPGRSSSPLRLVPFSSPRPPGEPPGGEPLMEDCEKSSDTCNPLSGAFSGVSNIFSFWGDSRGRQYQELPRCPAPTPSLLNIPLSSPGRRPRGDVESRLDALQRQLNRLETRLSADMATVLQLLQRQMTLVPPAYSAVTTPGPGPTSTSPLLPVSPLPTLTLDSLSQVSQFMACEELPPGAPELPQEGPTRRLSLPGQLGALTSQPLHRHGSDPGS
row,SMILES,"hERG current change (%, negative = inhibition) at 10uM [%]"
1,CCOC(=O)c1c(NC(=O)C(C)N2CCN(C(=O)c3ccco3)CC2)sc2c1CCCC2 (stereo not drawn),-56.1
2,COc1ccc(CCN(C)C2CCCN(S(=O)(=O)c3ccc(C)cc3)C2)cc1OC (stereo not drawn),-78
3,c1ccc(COCCC2CO2)cc1 (stereo not drawn),5.49
4,Cc1nn(C(C)c2n[nH]c(=S)n2-c2ccc(F)cc2)c(C)c1[N+](=O)[O-] (stereo not drawn),13.3
5,CCCOc1ccccc1-n1sc2c(c1=S)-c1cc(OC)cc3c1N(C(=O)C3=O)C2(C)C,18.5
6,Cc1ccc(NC(=O)CCn2cnc3ccccc3c2=O)c(C)c1,6.65
7,COc1ccc(SC[C@H](CC(C)C)N2CCN(CCc3ccccc3)CCC2=O)cc1,-71.3
8,COc1cccc(C2CC(c3ccccc3Cl)n3nnnc3N2)c1 (stereo not drawn),-12.1
9,CS(=O)(=O)Nc1ccc(C(=O)NCCSCc2ccccc2)cc1,-45.1
10,OC(COC(c1ccccc1)c1ccccc1)CN1CCc2ccccc2C1 (stereo not drawn),-76.9
11,Cc1ccc(-n2c(C)c(C)c3c(NCCN(C)C)ncnc32)cc1,-36.3
12,Cn1cccc1Cc1nnc(SCC(=O)NC2CCCC2)n1-c1ccc(F)cc1,-19
13,Nc1c(Cl)ncnc1NCC(O)CO (stereo not drawn),17.7
14,CC(=O)NS(=O)(=O)c1ccc(NC(=O)/C=C/c2cn(-c3ccccc3)nc2-c2ccccc2)cc1,34
15,CN1CCN(/N=C/c2c(O)n(CCC3=CCCCC3)c(=S)[nH]c2=O)CC1,-64.9
16,COc1ccc(F)cc1C(=O)C1CCCN(Cc2c[nH]c3ccccc23)C1 (stereo not drawn),-63.8
17,COc1cccc(C(=O)CN2CCN(S(=O)(=O)c3cccc([N+](=O)[O-])c3)CC2)c1,-9.29
18,O=[N+]([O-])c1ccc(N2CCN(c3ccccc3O)CC2)cc1,-0.173
19,Cc1cccc(-n2ncc3c2CCCC3NC(=O)CCc2ccncc2)c1C (stereo not drawn),4.95
20,COCCNC(=O)COc1ccccc1Cl,1.56
21,CCOC(=O)c1cccc(NC(=O)c2c(O)[nH]c(=O)[nH]c2=O)c1,-2.88
22,O=C(NCC(c1ccco1)N1CCc2ccccc21)c1c(F)cccc1F (stereo not drawn),-7.53

row,SMILES,"hERG current change (%, negative = inhibition) at 10uM [%]"
1,O=C1CCCC(O)=C1C(C#Cc1ccccc1)C1=C(O)CCCC1=O,-17.9
2,O=C(CN1C(=O)NC2(CCCCCCC2)C1=O)NCc1cccs1,7.8
3,COc1ccccc1C(CC(N)=O)c1ccco1 (stereo not drawn),10.1
4,COc1ccc(S(=O)(=O)N(C)CC(=O)NCc2cccnc2)cc1,-31.8
5,COC(=O)/C(=C\Nc1ccc(Cl)cc1Cl)NC(=O)c1ccccc1,-4.83
6,Cc1nc([N+](=O)[O-])cn1CC(=O)c1ccc(F)cc1,10.5
7,COc1ccccc1-c1nnc2sc(COc3ccc(F)cc3)nn12,-74
8,Nc1cc([N+](=O)[O-])ccc1O,6.95
9,Cc1cc(C)cc(OCC(=O)Nc2ccncc2)c1,-18.9
10,O=C(COc1ccc(S(=O)(=O)N2CCCCC2)cc1)N1CCOCC1,3.54
11,O=C(CSc1nnnn1-c1ccccc1)Nc1ccc(Cl)cn1,2.66
12,Nc1ncncc1-c1ccc([N+](=O)[O-])cc1,-9.28
13,Cc1ccn2c(C(=O)N/N=C/c3ccc(CNC(=O)C(=O)Nc4ccc(C)c(C)c4)o3)c(C)nc2c1,-57
14,CC(C)n1c(SCC(=O)Nc2nc3c(s2)CCCC3)nc2c1c(=O)n(C)c(=O)n2C,-59.2
15,O=C1CC(NS(=O)(=O)c2cccs2)CN1c1cccc(F)c1 (stereo not drawn),-6.29
16,Cc1nn2c(Nc3ccccc3)c3c(nc2c1-c1ccccc1)CCC3,14.1
17,O=C(NCCN1CCN(c2ccccc2)CC1)c1cccn2c(=O)c3cc(Cl)ccc3nc12,-45.4
18,Cc1nc2ccccc2nc1CN1CCN(Cc2ccc(F)c(F)c2)C(CCO)C1 (stereo not drawn),-40.4
19,O=C(Cc1c(Cl)cccc1Cl)N1CCN(Cc2ccccc2)CC1,-0.0324
20,Cn1c(NC(=O)c2ccco2)c(-c2ccccc2)c(=O)c2ccccc21,13.6
21,N#CC1(c2nc3ccccc3[nH]2)CC1c1ccc2c(c1)OCO2 (stereo not drawn),0.101
22,CCN(CC(=O)Nc1ccc(Br)c(C)c1)CC(=O)NC(C)C,-4.86

row,SMILES,"hERG current change (%, negative = inhibition) at 10uM [%]"
1,COCc1cc(C)n(CC(=O)NCC2CCCO2)c(=O)c1C#N (stereo not drawn),12
2,Cn1c(CCNC(=O)c2cccs2)nnc1SCC(=O)Nc1nc(-c2ccccc2)cs1,-7.06
3,CCn1cc(CN2CCC(n3nccc3NC(=O)c3cccc(F)c3)CC2)cn1,-6.71
4,CC1CN(Cc2cn(C)nc2-c2ccc(Oc3ccccc3)cc2)CCN1C (stereo not drawn),-57.2
5,CCOC(=O)N1CCN(Cc2nc3ccc([N+](=O)[O-])cc3c(=O)n2-c2cccc(OC)c2)CC1,-39.8
6,COc1cccc(/C=C/C(=O)Nc2ccc3[nH]c(=O)[nH]c3c2)c1,7.9
7,CCOC(=O)CNC(=O)c1ccc2[nH]c3c(c2c1)CCCC3,11.5
8,CC1=NN(C(=O)c2ccc(Cn3nc(C)c([N+](=O)[O-])c3C)cc2)C(O)(C(F)(F)F)C1 (stereo not drawn),-28.8
9,O=c1c2ccccc2ncn1Cc1ccco1,-19.8
10,C=CCn1c(SCC(=O)Nc2cc(C)c(Cl)cc2OC)nnc1-c1ccco1,-23.6
11,Cc1ccc(OCCN2CCN(C(=O)CCC(=O)Nc3nnc(CC(C)C)s3)CC2)cc1,-43.5
12,CNCc1ccccc1Sc1cccc2ccccc12.O=C(O)/C=C\C(=O)O,-45.4
13,CN(C)C(=O)Oc1ccc(OCc2n(C)c3ccccc3[n+]2C)cc1.[Cl-],5.79
14,COc1ccc2cc(C(=O)OC(C)C)sc(=O)c2c1OC,2.45
15,O=[N+]([O-])c1ccc(C(O)CN2CCN(C/C=C/c3ccccc3)CC2)cc1 (stereo not drawn),-76.9
16,COc1ccc(OCC(=O)NNC(=O)C2CCN(c3ncnc4sc(C)c(C)c34)CC2)cc1,-52.5
17,O=C(Cc1ccsc1)NNC(=O)c1ccc(F)cc1,-18.8
18,COc1ccc(CCNC(=O)c2nnn(CC(=O)Nc3ccccc3C)c2N)cc1OC,16.3
19,CCc1ccc(NC(=O)C2CCCN(S(C)(=O)=O)C2)cc1 (stereo not drawn),21.3
20,CC(C)(C)c1nnc(NS(C)(=O)=O)s1,8.21
21,Cl.O=C(CN1CCN(c2ccc(F)cc2)CC1)N1CCC(Cc2ccccc2)CC1,-30.3
22,CC(Oc1ccc2c3c(c(=O)oc2c1)CCC3)C(=O)NC1CCN(Cc2ccccc2)CC1 (stereo not drawn),-47.9

row,SMILES,"hERG current change (%, negative = inhibition) at 10uM [%]"
1,COc1ccc(/C=C/C(=O)NCC(=O)N/N=C/c2cccnc2)cc1,-14.9
2,CCc1ccc(NC(=O)Cc2ccc(-n3cccc3)cc2)cc1,0.973
3,CN(C)c1ccc(/C=C2\NC(=S)N(Cc3ccccc3)C2=O)cc1,-0.668
4,Cc1ccc(N2CC(C(=O)OCC(=O)c3ccc[nH]3)CC2=O)cc1 (stereo not drawn),-24.2
5,CC(C)CN(C(=O)C1CC1)c1c(N)n(Cc2ccccc2)c(=O)[nH]c1=O,21.2
6,COc1cccc(N2CCc3c(C)nc4ccc(Cl)cc4c32)c1,-72.9
7,Cc1ccc(S(=O)(=O)NC(CC(=O)NCc2ccco2)c2ccco2)cc1 (stereo not drawn),-0.749
8,CCN(CC(=O)NCc1cccs1)C(=O)c1ccc(-c2ccccc2F)o1,-71.6
9,COCCN(C(=O)COC(=O)c1nc(Cl)ccc1Cl)c1c(N)n(Cc2ccccc2)c(=O)[nH]c1=O,20.3
10,CCOC(=O)C1CCCN(Cc2nc(N)nc(Nc3ccccc3)n2)C1 (stereo not drawn),-71.2
11,Cc1ccccc1C(=O)c1cccn1CC(=O)NCCCc1ccccc1,9.69
12,c1ccc(-c2nnc(SCc3nc4ccccc4[nH]3)n2Cc2ccco2)cc1,-22.4
13,O=C(CCCn1c(=S)[nH]c2ccsc2c1=O)Nc1ccc2c(c1)OCO2,17.2
14,COc1ccc(CCNc2nc(-c3cccnc3)nc3ccccc23)cc1OC,-1.54
15,Cc1cc(C)nc(Nc2ncn[nH]2)n1,-73.3
16,Cc1ccc(C(C)C)c(OCC(O)CNC2CCCC2)c1.Cl (stereo not drawn),-51.9
17,O=C(C1CCCC1)N1CCC(CO)(Cc2ccccc2Cl)CC1,-44.3
18,CCOC(=O)C1CCN(C(=O)c2ccc(OC3CCN(C(=O)CCOC)CC3)cc2)CC1,8.91
19,Cc1ccc(C(=O)NCCc2cccs2)cc1,7.84
20,CC(=O)Nc1ccc(S(=O)(=O)N2CCC(N(C)CCC(C)C)CC2)cc1.Cl,-46.8
21,O=C(CN(CC(=O)N1CCOCC1)S(=O)(=O)c1ccc(Br)s1)N1CCOCC1,12.8
